# Values of other authors, collected in PubChem BioAssay AID977610 (Shanghai Institute of Organic Chemistry, 2013).
# Out of some 3,600 compounds screened, about 3,600 (100%) were called active. The limit is not given here; nearly all actives have Ki up to about 18000 µM. The set was probably picked from earlier hits. The list shows a part of the results. Numbered stars: 1 amine (or outer) side, 2 acyl side, 3 side chain; on linkers, the order of the positions; unused ones are H or OH. Square brackets hold non-standard residues; d marks the D form. Residues, ends and D or L forms follow the SMILES beside them. Peptide text beside a SMILES is read from it. * marks the point of attachment. Orn(CH(NH2)2) = NC(N)NCCC[C@H](N)C(=O)O; X2 = O=C([C@H]1CCC[C@@H]1N[*:1])[*:2]; X1 = N[C@H]1CNC[C@@H]1C(=O)*; β3hL = CC(C)C[C@H](N)CC(=O)O
# Assay: PubChem AID 977610
# Details: PDB protein-ligand complexes, literature Ki
structure (smiles),measurement,setting,value
Cc1nc2cc(OCc3ccc4ccccc4n3)ccc2s1,Ki,"protein: PDE10A2, PDB entry 4mse",0.69 µM (active)
c1cnc2cc(OCc3ccc4ccccc4n3)ccc2c1,Ki,"protein: PDE10A2, PDB entry 4msc",1.1 µM (active)
O=c1[nH]c(=O)n([C@@H]2O[C@H](CO[P+](O)(O)O)[C@@H](O)[C@H]2O)cc1F,Ki,"protein: Mt orotidine 5'-monophosphate decarboxylase (OMPDC) D70G mutant, PDB entry 3g1v",645 µM (active)
O=c1[nH]c(=O)n([C@H]2C[C@H](O)[C@@H](CO[P+](O)(O)O)O2)cc1F,Ki,"protein: human Thymidylate synthase (TS) R163K, PDB entry 3h9k",0.014 µM (active)
Nc1ncnc2c1ncn2[C@@H]1O[C@H](COP(=O)(O)OP(=O)(O)NP(=O)(O)O)[C@@H](O)[C@H]1O,Ki,"protein: Lipid A export ATP-binding/permease protein msbA, PDB entry 3B5Y",10 µM (active)
Nc1ncnc2c1ncn2[C@@H]1O[C@H](CO[P+](O)(O)O[P+](O)(O)N[P+](O)(O)O)[C@@H](O)[C@H]1O,Ki,"protein: ATP-BINDING CASSETTE SUB-FAMILY B MEMBER 10, PDB entry 4ayw",100 µM (active)
Nc1ncnc2c1ncn2[C@@H]1O[C@H](COS(=O)(=O)NC(=O)[C@@H](N)CO)[C@@H](O)[C@H]1O,Ki,"protein: Threonine--tRNA ligase, mitochondrial, PDB entry 4eo4",0.45 µM (active)
Nc1ncnc2c1ncn2[C@@H]1O[C@H](CO[P+](O)(O)O[P+](O)(O)O[P+](O)(O)O)[C@@H](O)[C@H]1O,Ki,"protein: 6-phosphofructokinase isozyme 2, PDB entry 3umo",129 µM (active)
same,Ki,"protein: 6-phosphofructokinase isozyme 2, PDB entry 3ump",1030 µM (active)
Nc1ncnc2c1ncn2[C@@H]1O[C@H](CO[P+](O)(O)O[P+](O)(O)C[P+](O)(O)O)[C@@H](O)[C@H]1O,Ki,"protein: ATP-BINDING CASSETTE SUB-FAMILY B MEMBER 10, PDB entry 4ayx",200 µM (active)
same,Ki,"protein: ATP-BINDING CASSETTE SUB-FAMILY B MEMBER 10 MITOCHONDRIAL, PDB entry 4ayt",200 µM (active)
Nc1ncnc2c1ncn2[C@@H]1O[C@H](CO[P+](O)(O)OCC=CCC[C@@H]2SC[C@@H]3NC(=O)N[C@@H]32)[C@@H](O)[C@H]1O,Ki,"protein: Biotin-[acetyl-CoA-carboxylase] ligase, PDB entry 4dq2",0.03 µM (active)
Nc1ncnc2c1ncn2[C@@H]1O[C@H](CO[P+](O)(O)O)[C@@H](O)[C@H]1O[P+](O)(O)O,Ki,"protein: Aspartate-semialdehyde dehydrogenase ASADH, PDB entry 4r3w",1000 µM (active)
Cc1ccc2oc(=O)n(CCCCn3cc(CCCCC[C@@H]4SC[C@@H]5NC(=O)N[C@@H]54)nn3)c2c1,Ki,"protein: Biotin ligase, PDB entry 3v7s",0.09 µM (active)
CC1(C)O[C@@H]2[C@H](O1)[C@@H](Cn1cc(CCCCC[C@@H]3SC[C@@H]4NC(=O)N[C@@H]43)nn1)O[C@H]2n1cnc2c(N)ncnc21,Ki,"protein: Biotin ligase, PDB entry 3v7c",1.83 µM (active)
O[C@@H]1[C@H](O)[C@@H](CO[P+](O)(O)O)O[C@H]1n1cnc2c(-c3ccc4ccccc4c3)ncnc21,Ki,"protein: 2'-deoxynucleoside 5'-phosphate N-hydrolase 1 DNPH1, PDB entry 4p5e",2.8 µM (active)
same,Ki,"protein: 2'-deoxynucleoside 5'-phosphate N-hydrolase 1 DNPH1, PDB entry 4p5d",1.5 µM (active)
O=C(N[C@@H](CCCCNC(=O)c1ccc(I)cc1)C(=O)O)N[C@@H](Cc1ccncc1)C(=O)O,Ki,"protein: Glutamate carboxypeptidase 2 GCPII, PDB entry 4oc4",0.105 µM (active)
O=C(N[C@@H](CCCCNC(=O)c1ccc(I)cc1)C(=O)O)N[C@H](C(=O)O)c1ccc(O)cc1,Ki,"protein: Glutamate carboxypeptidase 2 GCPII, PDB entry 4oc5",0.085 µM (active)
O=C(N[C@@H](CCCCNC(=O)c1ccc(I)cc1)C(=O)O)N[C@@H](C[C@H]1CO1)C(=O)O,Ki,"protein: Glutamate carboxypeptidase 2 GCPII, PDB entry 4oc1",0.254 µM (active)
O=C(N[C@@H](CCCCNC(=O)c1ccc(I)cc1)C(=O)O)N[C@@H](Cc1ccco1)C(=O)O,Ki,"protein: Glutamate carboxypeptidase 2 GCPII, PDB entry 4oc3",0.0053 µM (active)
O=C(N[C@@H](CCCCNC(=O)c1ccc(I)cc1)C(=O)O)NC1(C(=O)O)CC1,Ki,"protein: Glutamate carboxypeptidase 2 GCPII, PDB entry 4oc0",0.318 µM (active)
C#CC[C@H](NC(=O)N[C@@H](CCCCNC(=O)c1ccc(I)cc1)C(=O)O)C(=O)O,Ki,"protein: Glutamate carboxypeptidase 2 GCPII, PDB entry 4oc2",0.0053 µM (active)
CC[C@H](C)[C@H](NC(=O)[C@H](CCCCN)NC(=O)[C@@H]1CCCN1C(=O)[C@@H](N)CCCNC(N)N)C(=O)N1CCC[C@H]1C(=O)N1CCC[C@H]1C(=O)O (H-[Orn(CH(NH2)2)]PKIPP-OH),Ki,"protein: ANGIOTENSIN-CONVERTING ENZYME, ANCE, PDB entry 4aa2",107 µM (active)
CC(C)C[C@@H](CC(=O)NCC(=O)N[C@@H](CC(=O)O)C(=O)N[C@@H](C)C(=O)N[C@@H](Cc1ccccc1)C(=O)N[C@@H](CC(N)=O)C(=O)N[C@@H](CCCNC(N)N)C(N)=O)NC(=O)[C@H](CCCCN)NC(=O)[C@H]1CCC[C@@H]1NC(=O)[C@H](CC(C)C)NC(=O)[C@H]1CCC[C@@H]1NC(=O)[C@H](CCCNC(N)N)NC(=O)[C@H]1CCC[C@@H]1NC(=O)[C@H](C)NC(=O)[C@H]1CNC[C@@H]1N (X1-A[X2][Orn(CH(NH2)2)][X2]L[X2]K[β3hL]GDAFN[Orn(CH(NH2)2)]-NH2),Ki,"protein: Apoptosis regulator Bcl-XL, PDB entry 3fdm",0.002 µM (active)
CSCC[C@H](NC(=O)[C@H](CC(C)C)NC(=O)CNC(=O)[C@H](Cc1ccccc1)NC(=O)[C@H](Cc1ccccc1)NC(=O)[C@H](CCC(N)=O)NC(=O)[C@H](CCC(N)=O)NC(=O)[C@@H]1CCCN1C(=O)[C@H](CCCCN)NC(=O)[C@@H]1CCCN1C(=O)[C@@H](N)CCCNC(N)N)C(=O)O,Ki,"protein: Substance-P receptor, PDB entry 2ks9",9020 µM (active)
same,Ki,"protein: Substance-P receptor, PDB entry 2ksa",871 µM (active)
same,Ki,"protein: Substance-P receptor, PDB entry 2ksb",754 µM (active)
CSCC[C@H](NC(=O)[C@H](CC(C)C)NC(=O)[C@H](CC(C)C)NC(=O)[C@@H]1CCCN1C(=O)[C@@H](N)Cc1cnc[nH]1)C(=O)N[C@@H](CCCNC(N)N)C(=O)N[C@@H](CC(C)C)C(=O)N[C@@H](CC(C)C)C(=O)N[C@@H](Cc1cnc[nH]1)C(=O)N[C@@H](Cc1cnc[nH]1)C(=O)N1CCC[C@H]1C(=O)N[C@@H](CO)C(=O)O (H-HPLLM[Orn(CH(NH2)2)]LLHHPS-OH),Ki,"protein: Estrogen receptor beta, PDB entry 4j26",3.64 µM (active)
CC(C)C[C@H](NC(=O)[C@H](CC(C)C)NC(=O)[C@H](Cc1cnc[nH]1)NC(=O)[C@H](CCCNC(N)N)NC(=O)[C@H](CC(C)C)NC(=O)[C@H](CC(C)C)NC(=O)[C@H](CC(C)C)NC(=O)[C@@H]1CCCN1C(=O)[C@H](Cc1cnc[nH]1)NC(=O)[C@@H](N)CCCNC(N)N)C(=O)N[C@@H](CCC(N)=O)C(=O)N[C@@H](CC(N)=O)C(=O)O (H-[Orn(CH(NH2)2)]HPLLL[Orn(CH(NH2)2)]HLLQN-OH),Ki,"protein: Estrogen receptor beta, PDB entry 4j24",0.05 µM (active)
CC(C)C[C@H](NC(=O)[C@H](CS)NC(=O)[C@@H]1CCCN1C(=O)[C@@H](NC(=O)[C@@H]1CCCN1C(=O)[C@@H]1CCCN1C(=O)[C@H](CS)NC(=O)[C@H](Cc1ccc(O)cc1)NC(=O)[C@H](CC(N)=O)NC(=O)[C@@H](NC(=O)[C@H](CCC(N)=O)NC(=O)[C@H](CS)NC(=O)CN)C(C)C)C(C)C)C(N)=O (H-GCQVNYCPPVPCL-NH2),Ki,"protein: urokinase-type plasminogen activator (uPA), PDB entry 4mny",1.96 µM (active)
O=C(NCC1(C2NC(c3ccccc3)=CS2)CCOCC1)c1cccc(-c2noc(C(F)(F)F)n2)c1 (stereo not drawn),Ki,"protein: HISTONE DEACETYLASE 7, PDB entry 3znr",0.036 µM (active)
